Where “and” joins values, the source holds several entries; their conditions need not be identical. Equal values may be shown once. Records with an inconclusive call do not appear. Calls of active or inactive are those of the source. Unless noted, calls come from the whole dose curve; as a rule, active = well fitted curve in the direction sought with a large enough effect; inconclusive = small, poorly fitted or top-dose-only effect, or another doubt; inactive = no such curve, though single readings can be large; an effect the other way counts as inactive or inconclusive.

A short description of assay [1]: Cell Viability - BJ (AID 421; calls by dose curve;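 note: potency is the fitted concentration of half-maximal effect; cells exposed to compound for 40 hours at 37 °C before readout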). To be noted: BJ fibroblast viability, qHTS. Summed up: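 Normal human BJ foreskin fibroblasts, 1500/well in complete medium, treated 40 hr at 37 °C. Cellular ATP by CellTiter-Glo luminescence; normalized to DMSO and 100 uM tamoxifen, AC50 from Hill fit.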
A general note: qHTS replaces the single test concentration by a dilution series.

A short description of assay [2]: Cell Viability - HepG2 (AID 433; calls by dose curve;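 note: potency is the fitted concentration of half-maximal effect; potency for ATP loss meaning cytotoxicity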). Conditions: qHTS. The method in brief: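 Cytotoxicity read as ATP loss (CellTiter-Glo luminescence) after 40 hr compound exposure of HepG2, 1500 cells/well, 37 °C. AC50 by Hill equation; 0% set by DMSO, 100% inhibition by 100 uM tamoxifen.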
Assay [3] can be described thus: Cell Viability - MRC5 (AID 434; calls by dose curve;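 note: potency is the fitted concentration of half-maximal effect; cells exposed to compound for 40 hours at 37 °C; potency reflects cytotoxicity seen as loss of intracellular ATP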). Conditions: MRC5 lung fibroblast viability, qHTS. The method in brief: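 Decrease in intracellular ATP, quantified by luciferase light output, reflects compound toxicity toward MRC5 cells exposed for 40 hr in complete culture medium. Concentration-response curves, scaled between DMSO and 100 uM tamoxifen, gave AC50 values.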
Assay [4] can be described thus: Cell Viability - HUV-EC-C (AID 542). Note: % is set by controls: 0 for no effect and ±100 for the full control effect; nearly all actives have a fitted effect of over 35% in size. The method in brief:
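Concentration-dependent ATP loss in HUV-EC-C cells is the measure. Exposure lasts 40 hr at 37 °C; luminescence follows CellTiter-Glo addition, and Hill fits give AC50.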

A short description of assay [5]: Cellular Toxicity (caspase-3) Jurkat (AID 655).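 Note: cells exposed to compound for 16 h at 37 °C before reading.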 To be noted: Jurkat caspase-3 activation, luminescence; caspase-3 activation: at 92.2 µM (top of the series), DMSO = 0%, tamoxifen = 100%. Summed up:
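Luminescent Caspase-Glo 3/7 read-out (20 min, room temperature) after 16 h compound treatment at 37 C of 5000 Jurkat cells per well. AC50 derived by Hill-equation fitting, scaled between DMSO basal and 100 uM tamoxifen stimulation.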

Assay [6] in a line: Cellular Toxicity (caspase-3) H-4-II-E (AID 663).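 Note: cells exposed to compound for 16 hr before readout.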 Conditions: Potency: caspase-3 activation. Summed up:
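Caspase 3/7 activation measured in H-4-II-E cells in complete culture medium after 16 hr treatment at 37 °C, using luciferase-coupled substrate readout; AC50 values come from Hill-equation fits of normalized concentration-response data.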

A short description of assay [7]: Cellular Toxicity (caspase-3) NIH 3T3 (AID 666).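 Note: caspase signal read after 16 h compound exposure; 0% = DMSO basal and 100% = 100 µM tamoxifen stimulation.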 The method in brief: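 Activity: caspase-3/7 induction, NIH 3T3 cells, 16 hr treatment at 37°C, luminescent Caspase-Glo detection; AC50 via Hill equation.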
Assay [8] concerns the target Cytochrome P450 3A4 (Homo sapiens) (UniProt P08684). Briefly: qHTS Assay for Inhibitors and Substrates of Cytochrome P450 3A4 (AID 884). Note: % is set by controls: 0 for no effect and ±100 for the full control effect; nearly all actives have a fitted effect of over 50% in size. Summed up: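 Luminescent readout of luciferin produced by CYP3A4 (20 nM) dealkylation of Luciferin-PPXE, 25 uM (its KM). NADPH-driven reaction ran 60 min at RT after 10 min compound preincubation; data scaled to 57 uM ketoconazole as 100% inhibition.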

Assay [9] can be described thus: MultiTox-Fluor Cytotoxicity Assay - LYMP1-001 - Dead Cells (AID 946). Note: potency is the fitted concentration of half-maximal effect. Summed up:
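LYMP1-001 lymphoblastoid cells (2500/well) treated 16 h at 37 C. Dead-cell protease cleavage of bis-AAF-R110 read at Ex/Em 485/520. Normalized to DMSO and 15 uM tetraoctylammonium bromide; AC50 from Hill fits.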

A short description of assay [10]: Cell Viability - LYMP1-002 - Assay at 16 hr (AID 948).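 Note: 0% = DMSO alone and full effect = 92 µM tetraoctylammonium bromide.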 The method in brief: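 ATP luminescence (CellTiter-Glo) was measured after 16 hr compound exposure at 37 C of 2500 lymphoblastoid LYMP1-002 cells per well. Concentration-response curves were fitted with the Hill equation to give AC50.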
Assay [11] in a line: MultiTox-Fluor Cytotoxicity Assay - LYMP1-002 - Live Cells (AID 955). Note: % is set by controls: 0 for no effect and ±100 for the full control effect. Summed up: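 In this qHTS viability format, lymphoblastoid cells (LYMP1-002, human) received compound for 16 hr at 37 C. Fluorogenic GF-AFC cleavage by viable cells was detected at 405/510 nm after 1 h at room temperature.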
The nature of assay [12]: MultiTox-Fluor Cytotoxicity Assay - LYMP1-002 - Dead Cells (AID 960). Note: nearly all actives have a fitted effect of over 60% in size. Note: potency is the fitted concentration of half-maximal effect. The method in brief: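 Concentration-dependent increases in membrane-leaked protease activity are quantified in LYMP1-002 cells after 16 hr treatment; values are normalized against DMSO and tetraoctylammonium bromide (15 uM) controls and AC50 derived by Hill modeling.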
The nature of assay [13]: MultiTox-Fluor Cytotoxicity Assay - LYMP1-003 - Dead Cells (AID 961). Note: nearly all actives have a fitted effect of over 70% in size. Note: potency is the fitted concentration of half-maximal effect. The method in brief: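 LYMP1-003 human lymphoblastoid cells (2500/well) exposed to compound 16 h at 37 C in complete medium; dead-cell protease read with bis-AAF-R110 fluorescence (Ex/Em 485/520) after 60 min at room temperature. Normalized to DMSO and 15 uM tetraoctylammonium bromide; AC50 from Hill fit.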

Assay [14] can be described thus: MultiTox-Fluor Cytotoxicity Assay - LYMP1-003 - Live Cells (AID 962).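 Note: 0% = DMSO only and full loss = 92 µM tetraoctylammonium bromide; cytotoxic hits lower the live-cell protease signal.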 Summed up: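 Human lymphoblastoid line LYMP1-003 in complete culture medium, treated 16 hr with titrated compounds. Viable cells quantified via cell-permeant GF-AFC substrate fluorescence; AC50 derived by Hill fitting.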
Assay [15] is described as follows: Cell Viability - LYMP2-018 (AID 985).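 Note: compound exposure lasted 24 hr at 37 °C; nearly all actives have a fitted effect of over 50% in size.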 Note: potency is the fitted concentration of half-maximal effect. The method in brief:
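In this qHTS viability assay, cells are treated for 24 hr and cellular ATP is quantified by luciferase-based luminescence, with tetraoctylammonium bromide as positive control.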

A short description of assay [16]: Cell Viability - LYMP1-002 - Assay at 24 hr (AID 993). Note: % is set by controls: 0 for no effect and ±100 for the full control effect. Summed up:
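Viability was judged from intracellular ATP using a luciferase read-out, following a 24-hour compound incubation at 37 C of lymphoblastoid cells seeded at 2500 per well. Concentration-response data were fitted to the Hill equation for AC50.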

Assay [17] is described as follows: qHTS assay for small molecule antagonists of retinoid X receptor alpha signaling (AID 588546; active = well fitted inhibition curve with a large enough effect in the signal ratio, with a control signal flat, not every such curve was filed as active; the % refers to the signal ratio;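 note: cells stimulated with 9-cis-retinoic acid as agonist; % is set by controls: 0 for no effect and ±100 for the full control effect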). Conditions: HEK293T RXRa-UAS-bla, beta-lactamase ratio, antagonist mode; measured here: W530 green channel, cytotoxicity proxy. Summed up: (§1)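 Beta-lactamase reporter inhibition, read as CCF4 fluorescence ratio (ex 405, em 460/530 nm) after 2 h at RT. HEK293T UAS-bla cells, 2500/well, were stimulated with 9-cis-RA at 500 or 100 nM final alongside test compound for 18 h at 37 C.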

Assay [18] deals with Retinoic acid receptor RXR-alpha (Homo sapiens) (UniProt P19793). The assay is described as above. To be noted: HEK293T RXRa-UAS-bla, beta-lactamase ratio, antagonist mode. Summed up: as §1
Sequence of Retinoic acid receptor RXR-alpha (Homo sapiens) (P19793 whole entry, looked up): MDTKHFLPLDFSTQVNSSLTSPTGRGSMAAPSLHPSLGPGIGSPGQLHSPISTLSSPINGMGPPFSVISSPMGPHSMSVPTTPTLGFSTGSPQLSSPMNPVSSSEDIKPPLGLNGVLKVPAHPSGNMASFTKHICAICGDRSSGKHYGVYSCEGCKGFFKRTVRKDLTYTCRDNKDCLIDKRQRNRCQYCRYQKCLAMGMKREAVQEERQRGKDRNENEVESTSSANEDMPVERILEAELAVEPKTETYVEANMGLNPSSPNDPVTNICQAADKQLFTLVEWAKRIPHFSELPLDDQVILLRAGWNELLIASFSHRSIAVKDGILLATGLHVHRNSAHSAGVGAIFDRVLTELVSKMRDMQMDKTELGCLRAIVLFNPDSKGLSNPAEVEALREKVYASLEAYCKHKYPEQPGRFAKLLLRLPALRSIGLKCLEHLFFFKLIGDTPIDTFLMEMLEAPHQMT
The nature of assay [19]: qHTS assay for small molecule disruptors of the mitochondrial membrane potential - 5 hr assay (AID 651755; calls by dose curve; note: % is set by controls: 0 for no effect and ±100 for the full control effect; nearly all actives have a fitted effect of over 40% in size). The method in brief: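 Seed HepG2 overnight, add compound, incubate 5 hr at 37C and 5% CO2, stain 30 min with Mito-MPS, then measure monomer (490/535 nm) and aggregate (540/590 nm) fluorescence.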
Assay [20] is described as follows: qHTS assay for cell viability of HEK293 cells (AID 743288). Note: % is set by controls: 0 for no effect and ±100 for the full control effect; nearly all actives have a fitted effect of over 50% in size. To be noted: ATP luminescence (CellTiter-Glo), 18 h; max response: stronger effect = lower value. The method in brief: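 Readout is luciferase-coupled ATP content (CellTiter-Glo luminescence, 30 min room temperature) as a measure of metabolically competent cells. Parental HEK293 cells were plated 5 h or more before compound addition, then treated 18 h at 37 C.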

Sequence of Cytochrome P450 3A4 (Homo sapiens) (P08684 whole entry, looked up): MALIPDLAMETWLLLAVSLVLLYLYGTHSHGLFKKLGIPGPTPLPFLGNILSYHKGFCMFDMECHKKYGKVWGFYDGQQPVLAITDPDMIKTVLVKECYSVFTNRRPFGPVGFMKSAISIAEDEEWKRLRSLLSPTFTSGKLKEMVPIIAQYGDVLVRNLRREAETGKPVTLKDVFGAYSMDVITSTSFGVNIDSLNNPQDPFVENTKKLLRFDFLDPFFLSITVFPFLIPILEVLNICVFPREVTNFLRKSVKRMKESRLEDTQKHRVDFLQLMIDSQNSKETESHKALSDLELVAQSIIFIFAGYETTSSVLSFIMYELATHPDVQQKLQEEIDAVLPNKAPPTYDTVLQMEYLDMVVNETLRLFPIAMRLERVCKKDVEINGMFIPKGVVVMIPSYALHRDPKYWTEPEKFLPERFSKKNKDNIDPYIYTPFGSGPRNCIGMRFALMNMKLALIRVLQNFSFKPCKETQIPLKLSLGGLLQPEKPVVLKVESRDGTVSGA

With `CC(=O)c1ccc(Cl)c(Cl)c1Cl`, the Potency in [1], in assay [2] and in [3] was > 92 µM (inactive) in each case. Moreover, the Potency result in assay [4], in assay [5], in [6], in assay [8], in [9] and in [10] was “inactive” in each case. In addition, the Potency result in assay [12], in assay [13], in assay [14], in [15], in [16] and in assay [19] was “inactive” each time. Besides, the call in assay [7] and in assay [11] was inactive. The max response in assay [17] is -2.76%; in assay [18], 5.75% (inactive); in assay [20] it was 4.03% (inactive).
Take `CCC(Cl)CC(Cl)C(Cl)C(Cl)C(Cl)C(C)Cl` (stereo not drawn): the Potency in assay [1], in [2] and in assay [3] was > 92 µM (inactive) each time. Also, the Potency entry in assay [4], in assay [5], in assay [6], in assay [8], in assay [9] and in assay [10] was “inactive” in each case. Besides, the Potency entry in assay [13], in assay [14], in assay [15], in assay [16] and in [19] was “inactive” in each case. Moreover, the outcome in [7] and in assay [11] was inactive. In addition, the figures for the max response in assay [17], in assay [18] and in assay [20] were 7.22%, -1.06% (inactive) and 0.239% (inactive), respectively.
As to `Oc1ccc(O)c2c(O)cccc12`, the Potency in assay [1] was > 92 µM (inactive); in assay [2], > 92 µM (inactive); in assay [3] it was > 92 µM (inactive); in assay [15] it was 50.1 µM (active). Further, the Potency result in [4], in assay [8], in [9], in assay [10], in [12] and in [13] was “inactive” in each case. For the same molecule, the Potency entry in [14] and in assay [16] was “inactive” throughout. The molecule was classed as inactive in assay [7] and in assay [11]. In addition, the max response in [17] was -12.8%; in assay [18] it was -1.49% (inactive); in [20], -5% (inactive).
Take `c1ccc2c(c1)ccc1ccccc12`: the Potency in [1], in [2] and in assay [3] was > 92 µM (inactive) throughout. In addition, the Potency entry in [4], in assay [5], in assay [6], in [8], in assay [9] and in assay [10] was “inactive” in each case. In addition, the Potency result in assay [12], in [13], in assay [14], in assay [15], in [16] and in assay [19] was “inactive” throughout. For the same molecule, the call in [7] and in assay [11] was inactive. Also, the max response in assay [17] was -0.251%; in assay [18], 9.87% (inactive); in [20] it was 2.85% (inactive) and -2.95% (inactive).
Consider `CN(C)c1ccc(C(=N)c2ccc(N(C)C)cc2)cc1`, for which the Potency in assay [2] was 57 µM (active); in [9], 39.8 µM (active); in assay [12] it was 15.8 µM (active); in assay [13], 50.1 µM (active); in assay [15], 39.8 µM (active). The result in assay [7] was inactive. The Potency entry in [16] was “inactive”.
